# From the supplement of paper PMC11417369
# ± gives the standard deviation of the averaged measurements. Whole data set: some 25,000 sequences, median “ln(normalized median fluorescence intensity)” near 8.9, cut for the highest 2% near 10. Many of the other results were omitted from the sample, so the highest values are more common in it than they were.
# Test system: PfAP2-LT AP2 domain (GST-tagged)
# Test: gcPBM binding intensity (ln(normalized median fluorescence intensity)); higher = stronger DNA binding
# In short: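 Using an Agilent 4 × 180k array, primer-extended double-stranded 36-bp intergenic genomic probes and negative controls were exposed for 1 h to GST-fused P. falciparum DNA-binding domains expressed in E. coli. Binding was carried out in 1× PBS with 1% milk, 0.2 mg/ml BSA, 0.5% salmon testes DNA and 0.03% Triton X-100, and protein was detected with Alexa488 anti-GST antibody and a 488 nm scan. Binding intensity is the highest Masliner-normalised natural-log median intensity across replicate spots of either probe orientation.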
row,Sequence,gcPBM binding intensity (ln)
1,AAAAAAAAAAAAAACACACACATATAAATATAAATA [CACACA_site6972],9.37 ± 0.45
2,AGGATACACGGACACACACACATATATATATATATA [CACACA_site4654],10.43 ± 0.078
3,AAGACACAAAAACACACACACATACATACATACATA [CACACA_site454],9.99 ± 0.31
4,ATATATTATATGTACACACACATATAAGGGATTATA [CACACA_site5],9.28 ± 0.4
5,AAGATATGTACTAATACACACACATATATATATATA [CACACA_site8249],9.86 ± 0.14
6,GATCTACATGAAAGGACACACAAATATATATATATA [CACACA_site84],9.62 ± 0.35
7,ACCTATTTCAAACACACACACACACTAACAAACATA [CACACA_site8233],10 ± 0.13
8,CCTTTCACATATAATACATGCATTATTATATATGAA [TGCATGCA_site287],8.7 ± 0.23
9,ACATACACATATACATGTACATATATATATATATAT [XGTACX_site5082],9.68 ± 0.3
10,TTGGCATACGGACACACACACACACCCAGACATATA [CACACA_site4492],9.84 ± 0.18
11,TAATTTTTCCAACTTTGTACAGATATATTAATAAAA [XGTACX_site7856],8.13 ± 0.35
12,CATACTCACCAACACACACACACACCCATATAGAAT [CACACA_site592],10.2 ± 0.28
13,CATTTTTCTATATGTGCATGTAAGATAAGAATAATT [TGCATGCA_site107],8.48 ± 0.3
14,TAAAATAAAACAAACACACACACACGGACACAAAAA [CACACA_site7754],10.4 ± 0.34
15,AATAATAATTTAAAAAGTACATTCTAATAAACACGT [XGTACX_site1444],8.78 ± 0.52
16,TCAAATATATAGAATACACACATGGATATAAGAAAT [CACACA_site4065],9.2 ± 0.4
17,TTAGGTTATAAATACACACACAAAAGAAAAAAAAAA [CACACA_site5625],9.23 ± 0.55
18,GCCAAAAGGATATGCACACACACACCCATATATATA [CACACA_site2198],9.94 ± 0.42
19,TTTATTTATTAATACACACACACACCCCCACAAAAT [CACACA_site240],10.1 ± 0.22
20,TTGAAATATACGTAAGTAAATTTCATTTGGTTGTGT [XGTACX_negctrl_site600],8.77 ± 0.47
21,TGTACAAATATGTACACACACACATATATATATATA [CACACA_site584],9.88 ± 0.085
22,AACATATAAAAATGTGCACACACACCCATATATATA [CACACA_site1525],9.79 ± 0.3
23,GGAAACACAATATATACACACATATATATATATATA [CACACA_site235],10.1 ± 0.021

row,Sequence,gcPBM binding intensity (ln)
1,TTTTCCCTCTTATTCACACAAAAAAAATAAAATAAA [CACACA_site4656],8.2 ± 0.42
2,CAAACAAACGGACACACACACACACCCAAAAATGAT [CACACA_site5363],10.1 ± 0.18
3,ATATATTTAAATAAAAGTACGTAAAGGTATATTTAA [XGTACX_site8088],8.88 ± 0.44
4,AAAAATTTGGCATACACACACACACCGACACAGACA [CACACA_site4489],10 ± 0.23
5,ATAATTAAAATGCTCACACACATAAAAAAAAATTAA [CACACA_site2149],8.94 ± 0.46
6,TTAGAAACATTGAAAGCATGCAATATTACTTTATAC [TGCATGCA_site522],8.82 ± 0.28
7,TATTTATATTTATATACACACATACATATTTATATT [CACACA_site6535],9.1 ± 0.4
8,AAAAAAAAAAAAAAAAAAAAAAAAATATATATATAT [CACACA_negctrl_site436],9.25 ± 0.27
9,ATACAATAAAGGTGTACACATATATGATGCAAGATG [CACACA_site5897],9.29 ± 0.52
10,AAGCATACATCAAGCACACACACACCCACAGAGACA [CACACA_site4362],9.91 ± 0.22
11,GGAATATAAATACATACACACATATATATATATATA [CACACA_site4998],10 ± 0.33
12,TTTATATAAATCAAATGTACATATTCCAAATATATA [XGTACX_site8515],8.45 ± 0.34
13,TACATACATACATACACACACACATATATATACATA [CACACA_site853],10.1 ± 0.23
14,AAGGATCACAGACAAACACACATATATATATATATA [CACACA_site4469],10.1 ± 0.16
15,TGCACGCACAGACACACACACAACTAAAAAATAATG [CACACA_site7250],9.54 ± 0.49
16,AAAACAAACCCATTTACACACATAAATAAATCAATT [CACACA_site6126],9.38 ± 0.3
17,TAAAAGTTTTTATACATACACACCTATAAATTAAGT [CACACA_site2446],8.72 ± 0.36
18,AAAACAAACGGACACACACACATATATATATATATA [CACACA_site5924],10.2 ± 0.44
19,TTTTTTAAAATATGGACACACATATATATATCTGTA [CACACA_site5535],8.88 ± 0.38
20,TGTAAATTTGGCATCACACATAAATAAACATATAAA [CACACA_site4497],8.77 ± 0.45
21,AAAGAAAAAAAAAACACACACACACCCATTCAATAT [CACACA_site38],10.29 ± 0.035
22,AAAAAAAGTAAATGTTGTACTATAATATGTAATATA [XGTACX_site7966],8.63 ± 0.55
23,ATATATATATATATATGTACATATATATATAATTTT [XGTACX_site4146],9.34 ± 0.54

row,Sequence,gcPBM binding intensity (ln)
1,CACACGCACGAACACACACACACACGCATATAAATA [CACACA_site6302],10.2 ± 0.3
2,AAAAAAAAAAAAGAAACACACACATATATATATATA [CACACA_site8525],9.94 ± 0.3
3,TATAAATATACACCCACACACATATATATATATATA [CACACA_site3745],9.94 ± 0.16
4,GTTTGATTAAACTTGACACACATATATATAAATATA [CACACA_site1784],8.71 ± 0.44
5,AAAAAAAAAAAACACACACACACACCGAAATATATA [CACACA_site4261],9.99 ± 0.33
6,TGATAATAAGCATACACACACACACTAAAAAAAAAA [CACACA_site6478],9.94 ± 0.38
7,AACATAAGTAAGAATACATGCGGAAATTATATAGAA [TGCATGCA_site112],9.03 ± 0.38
8,AGGAAAAAAGAAAAAACACACATAAATATATATATA [CACACA_site3085],9.11 ± 0.38
9,AAAAAAAAAAAAAACACACACACACGCAAATACATA [CACACA_site6474],10.3 ± 0.27
10,AGCAAATACAAACACACACACACATATACATATATA [CACACA_site3497],10.1 ± 0.26
11,TACAATTGTAAAGGCGCACACATATATATATATATA [CACACA_site1392],10.3 ± 0.23
12,ATATTTTGTATAATCACACACACTATTCTTAAATAG [CACACA_site7270],9.23 ± 0.37
13,GTATATATATATATATATATATATATATATATATAT [CACACA_negctrl_site609],9.63 ± 0.042
14,CATATAAAAAGACACACACACACATATATATATATA [CACACA_site940],9.92 ± 0.31
15,TCTTTTTCTTGACGAGTGCAAAAATTGTGTTTGAAA,8.48 ± 0.35
16,AATATATAAACATATACACACAAAAACATATATATA [CACACA_site4855],9.21 ± 0.33
17,ATAAAATACATATAAACACACATATAAACCGACATA [CACACA_site2477],9.28 ± 0.38
18,TAAATAAGCACATACACACATACATACATACATAAA [CACACA_site4017],9.44 ± 0.38
19,TAGTATAATATGAACACACACACACCGACAAAAAAA [CACACA_site5151],9.96 ± 0.2
20,GGTGATAATAAGCATACACACACACCCAAAAAAAAA [CACACA_site8137],9.59 ± 0.35
21,TAGAAGCAGAAACACACACACATACATACACATACA [CACACA_site1467],9.87 ± 0.35
22,GTGTAAATATAATTAGTTTCACAAAACAAATATTTA [CACACA_negctrl_site717],8.61 ± 0.42
23,TTTTTTTCTTGTTTTAAATAATATACTGGAAAAAAA [CACACA_negctrl_site585],7.88 ± 0.33

row,Sequence,gcPBM binding intensity (ln)
1,ATTATGCTACAAGGAGAACACACAATTGCCACTTTT [CACACA_site8673],9.1 ± 0.46
2,AAAAAAAAAAAAAGTACACACATACAGATAAATATA [CACACA_site5067],9.16 ± 0.48
3,TACATAAATTAAAACACACACACACCCAAAAAAAAA [CACACA_site2261],9.9 ± 0.22
4,AAAAAATCACGACACACACACACACTAAAAAAAAAA [CACACA_site6792],10.1 ± 0.2
5,TATAAATATACACCCACACACATATATAAATAAATA [CACACA_site7717],9.65 ± 0.16
6,TTTGTGCCTATAAATTAACACACAGAAATATATAGA [CACACA_site8175],9.06 ± 0.28
7,TACTTCATTCATTTTACACACATATAAACCCTTTTA [CACACA_site3229],9.15 ± 0.47
8,AATATAAATAAAAACACACACAATGGTACCTATATA [CACACA_site7688],9.3 ± 0.39
9,CATACATACAGACACACACACATATTTATATTTATA [CACACA_site6172],9.9 ± 0.41
10,ACCCATAAAAAGGATACACACACACCCACCCATATA [CACACA_site8205],10.3 ± 0.29
11,ATACGACAAATATAAAGTACAAGCTTGGTTTTTATA [XGTACX_site8103],8.88 ± 0.59
12,ATAAATAAAACAACAGTGCAATAAAATTAGTTGAGG,9.07 ± 0.54
13,AACTCACGAGGACACACACACATATATATATATATA [CACACA_site4711],10.38 ± 0.035
14,TGTATATATTTGTGCACACCAAAGTTTGATTTTATT [CACACA_site1860],9.3 ± 0.42
15,GGAATAACCGGACACACACACACATATATATATATA [CACACA_site5874],10.39 ± 0.057
16,ACATAATTAACAAATACACACACACCCACCCACAAA [CACACA_site8069],10.3 ± 0.13
17,AACAATCAAATAGACACACACACACCCAAACATAAA [CACACA_site2757],10.1 ± 0.11
18,TACATATTTTATAACTGTACTTTTTTATTATCCAAT [XGTACX_site5396],8.71 ± 0.47
19,TAAAATGTACAGGACGCACACACATATATATATATA [CACACA_site3673],9.92 ± 0.42
20,TTTATTCTTGAGTATTGTACATATGTGTTTGTATAT [XGTACX_site5706],8.93 ± 0.45
21,AAAATTCATATATACACACACGCACATATATATATA [CACACA_site90],9.71 ± 0.21
22,CAAACCCACGGACACACACACACAAAAATGATTAAA [CACACA_site5365],9.71 ± 0.38
23,TAGAATATCCCCTACACACCCAAATAATTTACAAAT [CACACA_site4825],9.3 ± 0.35
